From PubChem BioAssay (NCI)
Compounds without any hit were thinned out: in the full panel of roughly 83,000, 20% have a hit.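 Single-dose data. Exposure time 48 hours. Values below 10 considered active.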 Values without a mark were called inactive. Activity calls are given as the source filed them.

These compounds were tested on RXF 393 renal (assay: NCI-60 one-dose screen, 48 h (100 = growth as untreated, 0 = no growth, -100 = all killed)). Settings: 10 µM.

| SMILES | growth |
| --- | --- |
| CCCCCCCCCCCC(=O)NCCCN(C)C | 116% |
| Nc1ccc(C2=CC(c3ccc(Cl)cc3)N3C=CSC3=N2)cc1 (stereo unspecified) | -93.1% (active) |
| CC(=O)n1nc(C(=O)OC(C)(C)C)c2cc(F)c(F)cc21 | 126% |
| COC(=O)c1c(C)nc(Nc2nc3ccccc3s2)nc1-c1ccc(Cl)cc1Cl | 107% |
| O=C(O)CCCCSCCCCC(=O)O | 111% |
| COc1cc(-c2nc3ccc(C)cc3[nH]2)ccc1OCC(=O)N=Nc1c(O)[nH]c2ccccc12 | -9.89% (active) |
| CC1=CSC2=NC(c3ccc(Cl)c(Cl)c3)=CC(c3ccc(Cl)cc3)N12 (stereo unspecified) | -47.7% (active) |
| COc1ccc(Nc2ccnc(N3CCN(c4ccnc5cc(Cl)ccc45)CC3)n2)cc1 | -26.6% (active) |
| Cn1cnc([N+](=O)[O-])c1/C=C1\Oc2ccc(Cl)cc2C1=O | 99.1% |
| CCOC(=O)Cn1nnc(-c2ccc(OCc3ccccc3F)cc2)n1 | 79.9% |
| COc1ccc(/C(CS(=O)(=O)c2ccccc2)=N\O)cc1 | 92.1% |
| COc1ccc(S(=O)(=O)Nc2cc(/C=C\c3cc(OC)c(OC)c(OC)c3)ccc2OC)cc1 | 16.4% |
| COc1ccc2nc(C)cc(Nc3ccc(Cl)cc3)c2c1 | 118% |
| COc1cc(-c2nc3ccc(C)cc3[nH]2)ccc1OCc1nnc(-c2ccc(CC(C)C)cc2)o1 | 71.3% |
| Cc1noc(C)c1-c1ccc2nc(NC(=O)[C@H]3CCN(C#N)C3)cn2c1 | 83.4% |
| COc1ccc(COC(=O)CC(C)C)cc1 | 101% |
